Screening results (PubChem)
a7 integrin act: activates integrin-mediated alleviation for muscular dystrophy. AID 624291. Potency, µM (series often up to 38.3 µM), without a hit: top-dose activation, hits mostly activators. alpha7betagal myoblasts, beta-gal FDG fluorescence, 48 h. 350,000 compounds, 0.064% hits;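 also: potency is read from the fitted curve at half-maximal effect; 100% = response of the positive control SU9516; nearly all actives have a fitted effect of over 60% in size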
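alpha7betagal+/- myoblasts (passage 13, 250/well) treated 48 h at 37C with compounds at 1:260 dilution of DMSO stock. Lysed, then beta-galactosidase activity read as FDG fluorescence (ex 480/em 540) after 30 min, with pre-read for autofluorescence.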
IL-1B inflam inh: blocks inflammasome-driven IL-1 beta release. THP-1 LPS/ATP IL-1B secretion, AlphaLISA, 16 h; stronger effect = lower value. activity change, % at 57.5 µM. 360,000 compounds, 4.7% hits. AID 743279; in the data active = activity change below about -50%; inconclusive = mostly about -30% to -49%; also: % is scaled to controls: 0 for no effect and ±100 for the full control effect
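THP-1 cells pretreated 1 hr with compounds (up to 57.5 uM final), then stimulated with LPS (250 ng/mL final) plus ATP (1.25 mM final); secreted IL-1B measured by AlphaLISA after 16 hr, decreased signal indicating inhibition.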
DRD3 agonist: agonists of human D3 dopamine receptor; P35462; D3R DiscoveRx beta-arrestin cells, luminescence, 90 min; max activation, %; 410,000 compounds, 0.58% hits; in the data active = max activation above about 30%; also: 0% is about no effect
Target sequence (P35462 whole entry, looked up): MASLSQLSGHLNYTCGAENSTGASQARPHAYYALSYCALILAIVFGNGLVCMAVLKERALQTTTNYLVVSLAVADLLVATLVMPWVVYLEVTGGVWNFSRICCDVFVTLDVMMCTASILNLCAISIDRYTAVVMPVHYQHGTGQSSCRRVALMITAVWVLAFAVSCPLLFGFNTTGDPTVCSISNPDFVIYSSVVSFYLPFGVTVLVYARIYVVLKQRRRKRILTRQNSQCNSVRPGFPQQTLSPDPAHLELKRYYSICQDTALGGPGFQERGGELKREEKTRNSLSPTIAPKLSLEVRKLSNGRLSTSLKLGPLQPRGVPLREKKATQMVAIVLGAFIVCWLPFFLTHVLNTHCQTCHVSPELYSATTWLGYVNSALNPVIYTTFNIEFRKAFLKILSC
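Cells at 1500/well, incubated overnight, then treated with pinned compounds (dopamine as control) for 90 min at 37 degrees C. DiscoveRx reagent added for 30 - 60 minutes at room temperature; luminescence read.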
D3 antag: blocks the human D3 dopamine receptor; max response, negative = inhibition, %; P35462; D3R cells, DiscoveRx beta-arrestin luminescence, antagonist mode; stronger effect = lower value; 360,000 compounds, 2.5% hits; in the data active = max response below about -50%; inconclusive = no clear call, values can overlap the other calls; also: % is scaled to controls: 0 for no effect and ±100 for the full control effect
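Cells expressing the human receptor were seeded at 1500 cells/well, incubated overnight at 37 degrees C in 5% CO2, then exposed to library compounds with dopamine controls for 90 minutes at 37 degrees C before luminescent detection.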
ATXN viability: cell viability loss in ATXN counter-screen. AID 651635. Potency, µM (titrated, usually from 56.7 µM), hits mostly cytotoxic. S2 cells (HEK-293 line with an ATXN2-luciferase reporter) viability, CellTiter-Fluor protease fluorescence, 24 h. 400,000 compounds, 0.49% hits; also: potency is read from the fitted curve at half-maximal effect; nearly all actives have a fitted effect of over 40% in size
ATXN2 expr inh: ATXN2 expression inhibition; HEK-293 ATXN2-luciferase reporter, luminescence, 24 h; Potency, µM (titrated, usually from 57 µM), without a hit: top-dose activity change, negative = inhibition, actives largely listed as inhibitors; 360,000 compounds, 0.72% hits; also: potency is read from the fitted curve at half-maximal effect; % is scaled to controls: 0 for no effect and ±100 for the full control effect; nearly all actives have a fitted effect of over 55% in size
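ATXN2-luciferase reporter cells (luciferase flanked by upstream and downstream ATXN2 gene portions) were treated 24 h at 37 °C with compounds at up to 57 uM. SteadyGlo luminescence gave expression; GF-AFC fluorescence gave viability.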
Active calls of the source: *; i = inactive; ? = inconclusive; nt = no result shown; ! = not active in a repeat; [ ] = remark or other dose. An excerpt weighted towards active compounds, which were near 7% of everything screened. Unless noted, calls follow the shape of the dose curve; as a rule, active = well fitted curve in the direction sought with a large enough effect; inconclusive = small, poorly fitted or top-dose-only effect, or another doubt; inactive = no such curve, though single readings can be large; an effect the other way counts as inactive or inconclusive.

SMILES	a7 integrin act	IL-1B inflam inh	DRD3 agonist	D3 antag	ATXN viability	ATXN2 expr inh
COc1ccc(NC(=O)NC2(C(=O)N3CCN4CCCC4C3)CCCCC2)cc1 (stereo not given)	-11%	8	31*	1	i	8%
COc1ccc(NC(=O)N2CCCC(c3nc(-c4ccc(C(C)C)cc4)no3)C2)cc1 (stereo not given)	-9%[7.66 µM]	-50*	20	-8	i	-22%
C/C(=C\c1cccc(Br)c1)C(=O)c1c(C)cc(C)[nH]c1=O	-27%	-71*	3	-4	i	-22%
Cc1[nH]c2ccc(C(=O)OC(C)C(=O)NC3CCCCC3C)cc2c1C (stereo not given)	-9%	21	3	20	?	-16%
COc1cccc2c(Cl)c(CC=C(Cl)Cl)c(C)nc12	2%	-50*	4	-17	i	-7%
O=C(CSc1nnc(-c2ccncc2)s1)Nc1ccccc1	16%	-9	21	0	i	1%
CCCCn1c2nc3ccccc3nc2c2c(=O)n(CCC(C)C)cnc21	15%	18	2	4	i	-1%
CCCc1nc2c(=O)n(C)c(=O)nc-2n(C)n1	-30%	-106*	-11	-61*	nt	4.2µM*
CC(C)Cn1c2nc3ccccc3nc2c2c(=O)n(CCN3CCOCC3)cnc21	-1%	-56*	4	0	i	-7%
Cc1cc(C)nc(N/N=C/c2ccccc2OCc2ccc(Br)cc2)n1	10%	11	-2	7	i	7%
Cc1nn(S(=O)(=O)c2cccs2)c(C)c1Sc1ccc([N+](=O)[O-])cc1	5%	-7	3	9	i	-31%
O=C(C1=C(O)C(=O)N(Cc2ccco2)C1c1ccccc1)c1cccs1 (stereo not given)	18%	0	-2	?	i	-5%
Cc1cnc(=O)[nH]c1SCC(=O)c1ccc(F)cc1	-8%	-10	-1	-1	i	-13%
O=C(CO/N=C/c1ccc(OC(F)F)cc1)NC1CCCCCC1	-74%	-57*	3	-4	i	-24%
O=C(/C=C/c1c(F)cccc1Cl)Nc1ncccn1	0%	-8	2	1	i	36%
O=C(NCCCSc1ccccc1)c1cccnc1	-41%	54	-1	6	i	-4%
COc1cc(C)c(C(C)C)cc1S(=O)(=O)N1CCOCC1	18%	-7	5	16	i	3%
CC(O)c1cccc(NC(=O)C2CCCCC2)c1 (stereo not given)	2%	6	1	9	i	nt
CC1(C)CC2(C)OC(=N)C1(C#N)C2(C#N)C#N (stereo not given)	2%	-101*	-10	-16	?	?
COc1ccc(NC(=O)CCc2nc3cccnc3n2-c2ccccc2)cc1Cl	nt	nt	-16	nt	i	-29%
COc1ccc(-c2csc(/C(C#N)=C(\O)CSc3nccn3C)n2)cc1OC	-3%	-15	-5	-55*	i	2%
O=C(NCCc1ccccc1)c1c[nH]c2c(F)cccc2c1=O	20%	6	-4	-50*	i	42%
COc1cc(/C=C/C(=O)OC(C)C(=O)Nc2ccc(Cl)cn2)ccc1OC(F)F (stereo not given)	-17%	-52*	1	1	i	1%
CC(=O)c1c(C(C)=O)c(C)n(-c2cccc([N+](=O)[O-])c2)c1C	-11%	-5	-1	17	i	-8%
CN1CCN(C2Cc3ccccc3Sc3cc(C(F)(F)F)ccc32)CC1 (stereo not given)	-64%	-98*	-18	-96*	nt	?
SMILES	a7 integrin act	IL-1B inflam inh	DRD3 agonist	D3 antag	ATXN viability	ATXN2 expr inh
CC1(Oc2ccc(Cl)cc2)CCN(Cc2ccc(OC(F)(F)F)cc2)C1 (stereo not given)	nt	-81*	-6	5	i	7%
COc1ccc(C2c3c(oc4ccccc4c3=O)C(=O)N2c2ccccn2)cc1OC (stereo not given)	10%	21	2	8	i	-2%
CN(Cc1cccc(Cl)c1Cl)C(=O)c1ccc(NC(=O)CC#N)cc1	0%	9	-2	-1	i	4%
CCOC(=O)c1ccc(N2C(=O)C3C(C2=O)C(C(=O)c2ccc(Cl)cc2)N2CCCC32)cc1 (stereo not given)	-24%	-66*	-5	-22	i	8%
O=c1c2ccccc2ncn1-c1ccc([N+](=O)[O-])cc1[N+](=O)[O-]	-27%	-64*	5	0	i	-19%
COc1cc(S(=O)(=O)N2CCN(C)CC2)ccc1Cl	32%	-21	0	-87*	i	6%
CCN1CCN(Cc2ccc(NC(=O)c3cc(NC(=O)c4cc5cccc(OC)c5o4)cc(OC)c3)cc2C(F)(F)F)CC1	-60%	-107*!	-10	-58*	16µM*	8.9µM*!
O=C(NCC(c1ccc(F)cc1)N1CCOCC1)c1c(F)cccc1F (stereo not given)	3%	1	3	4	i	5%
COC(=O)c1c(NS(=O)(=O)Cc2ccccc2)sc2c1CCCC2	-8%	36	-6	-7	i	-1%
c1coc(Cn2nnnc2CN2CCN(C3CCCC3)CC2)c1	-30%	-4	-3	-69*	i	-2%
CCN(CC)c1ccc(N)cc1	nt	-66*	-46	-7	nt	0%
COc1ccc(O)c(/C=N/NC(=O)c2cc(=O)[nH]c3ccccc23)c1	5.6µM*	224	3	7	?	nt
COC(=O)C[C@H]1CC[C@H](NC(=O)Nc2ccccc2)[C@@H](CO)O1	nt	0	4	24	nt	nt
COc1ccc(OCC(=O)Nc2ccc(N3CCN(C(=O)c4ccco4)CC3)cc2)cc1	-20%	-7	5	3	i	9%
CCCN(CC1CC1)C(=S)Nc1ccc(C(C)=O)cc1	21%	-84*	-1	-11	i	4%
COc1cc(NCCCCC(C)N)c2nccc(C)c2c1 (stereo not given)	-51%	-12	0	1	?	nt
COc1ccc(-c2nnc(CSc3nc4ccccc4c(=O)n3CC(C)C)o2)cc1OC	-17%	-16	33*	-14	?	-16%
COc1ccc(NC(=O)CC2C(=O)NCCN2C(=O)Nc2ccc(C(F)(F)F)cc2)cc1 (stereo not given)	-24%	-79*	-4	22	i	-19%
c1ccc(-c2cc(-c3nc(-c4ccccn4)no3)c3ccccc3n2)cc1	13%	-15	0	-7	i	4%
CCN(CCNC(=O)C1CCN(Cc2nc(-c3cccc(Cl)c3)oc2C)CC1)c1ccccc1	-48%	?	4	-10	?	?
CC(C)OC(=O)c1cccc(C(=O)Oc2ccccc2)n1	13%	30	2	-59*	i	1%
